A selection follows. The hit rate among all sequences tested is not known here.
B1: il2ra_site2_3nfp_sap_19_mot_HHH_b1_06699_000000048_0001_23_40_H_._ems_3hC_59_0001_0000100006_0000001_0_0001_af2pred_0001_af2pred (protein)
chain: SSSSSDAAEEAEELAEEARHVEDPEERERILRKAAELAYRARDHEVFAEIHLVIEELERSSSSSS
B2: il2ra_site1_3nfp_normal_mot_HHH_b2_08102_af2_000000255_0001_38_50_H_._HHH_b2_05157_0001_0000400017_0000001_0_af2pred_0001_af2pred (protein)
chain: SSSSDHLAREYTEWAKRRIRELLERGDEEAARRLLEKAKRSLEIAGDEEAVEELEKLYEELSSSS
B3: il2ra_site1_2b5i_normal_mot_HHH_b2_01040_af2_000000143_0001_42_56_H_._HHH_b1_04969_af2_0002_0000100009_0000001_0 (protein)
chain: SSSSSDEAEEAAREALELLRELLRVDEEEIKELLEEAHEKLEKLNDEALLKRVERLLRLLSSSSS
B4: il2ra_site1_3nfp_sap_13_mot_HHH_b1_04931_000000291_0001_38_56_H_._HHH_b2_07276_0001_0000200010_0000001_0_0001 (protein)
chain: SSSSSDYEELERLFREIFELAKKGDHEEARRLIEELEELAHEANNEFMEQAVKQLKKTVNSSSSS
B5: il2ra_site2_3nfp_normal_mot_HHH_b2_00232_000000252_0001_23_39_H_._HHH_b2_01857_0001_0000200024_0000001_0_1_af2pred_0001_af2pred (protein)
chain: SSSSSDEEEEKVEELLEEAEHIEDEEELEDILALAFLIAFEAEDPELLRLVREVSAELLQSSSSS
B6: il2ra_site2_2erj_sap_21_mot_39ed66e5fba071e4f274ea7f2cf018e6_0001_000000286_0001_17_31_H_._HHH_b1_00857_0001_0000200006_0000001_0_0001_af2pred_0001_af2pred (protein)
chain: SSSSEEREKAKELAARALQLRERGNPEEAEELLREAEEIAREGGDEELLQLIQAALRLIELSSSS
B7: il2ra_site1_3nfp_normal_mot_HHH_b1_02721_af2_000000134_0001_39_56_H_._HHH_b2_00677_af2_0001_0000100009_0000001_0 (protein)
chain: SSSSSDTEEAFQLDRELLEALRKGDEELIEELLRELEELAKELNDELAERLVEQFKELLKSSSSS
B8: il2ra_site2_2erj_sap_26_mot_HHH_b2_08005_af2_000000017_0001_39_52_H_._5f42aca8a0c299d7b7d7982f3e471efe_0001_0001_0000400050_0000001_0_0001 (protein)
chain: SSSSDLEEEVERIEKEAEELYKNGNPEEALRLLSELFDELYQLGDHELAARVIKLVAELARSSSS
B9: il2ra_site1_1z92_normal_mot_HHH_b1_04329_000000069_0001_1_19_H_._HHH_b2_03912_0001_0000100007_0000001_0_af2pred_0001_af2pred_1 (protein)
chain: SSSSIELIRFADEVVLRLAEEYKLSDEDAQYLAEVAIELIRRGYSEEEIEEILQEEAEKLSSSSS
B10: il2ra_site2_2erj_sap_19_mot_HHH_b2_00505_000000221_0001_1_17_H_._HHH_b1_08169_0001_0000200013_0000001_1_0001 (protein)
chain: SSSSSEWLHRSYKLANELMHLLARGDEEEFERLVEEIEKFAEERDNKVLKEIVESLHRLFNSSSS
B11: il2ra_site1_2b5i_normal_mot_HHH_b2_04910_000000118_0001_1_19_H_._HHH_b1_07294_af2_0001_0000100005_0000001_0_af2pred_dldesign_0_af2pred (protein)
chain: SSSSSSKEALELFLKANEAYQAGNYEEAKKLLEEALEKAKAAGMTALVKMIESALESLSSSSSSS
B12: il2ra_site1_3nfp_sap_20_mot_HHH_b2_00213_000000088_0001_1_18_H_._HEEHE_0331_af2_0001_0000400039_0000001_0_0001_af2pred_dldesign_0_af2pred (protein)
chain: SSSSSLRKELERLLKKAYETGKKNDKEKLKKLLEEALKLAKENKAKLSVKFLERALKQLKSSSSS
B13: il2ra_site1_1z92_normal_mot_HHH_b1_04604_af2_000000029_0001_42_56_H_._HHH_b2_07020_af2_0001_0000300012_0000001_0 (protein)
chain: SSSSSSDVIELALRLARALRRGDEEEVQELLEELKRYAEERDNRAAREIAERIEKHLGSSSSSSS
B14: il2ra_site1_1z92_sap_15_mot_e1ae4cb039f7b6770b9307eb87230ce5_0001_000000230_0001_37_51_H_._22eb9e4dad251339c268dc73c902281b_0001_0001_0000100004_0000001_0_0001_ … (protein)
chain: SSSSSSERDARIVVELAVRAAGLSEEQQEELERLAKELLEEGYSFEEIARILDKLALELGSSSSS
B15: il2ra_site2_2erj_sap_13_mot_HHH_b2_06689_af2_000000039_0001_18_34_H_._HHH_b1_05500_af2_0001_0000100002_0000001_0_0001 (protein)
chain: SSSSSEELHRLYELAVELLRAVAEGDEELVREILEEVEELAERADSENVKELIENLHRLFNSSSS
B16: il2ra_site1_2b5i_normal_mot_HHH_b1_02271_000000068_0001_1_16_H_._HHH_b2_05772_0001_0000400026_0000001_0_af2pred_dldesign_0_af2pred (protein)
chain: SSSSSPELKRLVEEALRRAEAAKAAGRVREALEILNAAHKKADEADDEELSDELEAKAKELSSSS
B17: il2ra_site1_1z92_sap_10_mot_d8cfa582855fb05d91e09f57594ab115_0001_1_000000067_0001_37_51_H_._HEEHE_2450_0001_0000100007_0000001_0_0001 (protein)
chain: SSSSSEAERAFELIREIDEVIREGDEEEAKRLLEELRRLAEERNSPTMKRLLELLEEALEGSSSS
B18: il2ra_site2_2erj_normal_mot_6bd1339e93f6fdda22195c76da45ec5d_0001_000000136_0001_37_51_H_._ems_3hC_696_0001_0000700021_0000001_0_af2pred_0001_af2pred (protein)
chain: LEEDILRAFRIAVELLEKFRDDPEIERLVLEASLELTEAIEENDEEKIERVIEKIEEIKEEADSS
B19: il2ra_site2_3nfp_sap_19_mot_HHH_b1_03376_000000004_0001_41_55_H_._88162e6262ef81793ed720f4f561f318_0001_0001_0000800035_0000001_0_0001_af2pred_0001_1_af2pred_sw … (protein)
chain: SSDEEQEESEELKELIREALEKNDDEKLRKLIKEAASFALQLNDEELLEFASEARALLAKLRLSS
B20: il2ra_site1_1z92_normal_mot_922575b2e9738a49cb663a995786872c_0001_af2_000000234_0001_18_32_H_._09c2afe89fb4cbada1505b3a46965288_0001_af2_0001_0000100006_0000001 … (protein)
chain: GPEQELEELEEELGDPREAIRLLLEELEEESGDPELARQFLKIEIKRLFNVPPEEAERLLREAEK
B21: il2ra_site1_3nfp_normal_mot_HHH_b1_04931_000000291_0001_38_56_H_._5fa2c1a30f04debedfe40931e4d0b367_0001_af2_0001_0000700055_0000001_0 (protein)
chain: DVRFLLEAARFAGDELVVEVAEKLEELREEDPDDQEVKELVQKLLQLLAKDPEEAKKLAEELKRR
B22: il2ra_site1_3nfp_normal_mot_ems_3hC_3_0002_000000237_0001_23_41_H_._971380201c9414114138cf1fdc40c0f4_0001_1_0001_0000300014_0000001_0_af2pred_0001_af2pred (protein)
chain: SLAEELVEEIEEKGLPPEEIEKLIREILKRIGDPEEAREFFEELMRLAAKNRNEELLEAIKLVLR
B23: il2ra_site1_3nfp_sap_10_mot_HHH_b2_00770_af2_000000063_0001_1_19_H_._HHH_b2_07788_0001_0000400012_0000001_0_0001 (protein)
chain: NEEARRLAEAIARGDPRVEELIEELVEELKRKGDPDLRHALKALARMARSFGNPELAEELERLLK
B24: il2ra_site1_1z92_normal_mot_HHH_b1_07828_af2_000000107_0001_18_34_H_._HHH_b1_02447_af2_0001_0000300012_0000001_0 (protein)
chain: SSSSDLEEAIEILLQAIRRAIEAGNEKAAERFIEFAKEQIEDSGDPELERILRELEELLRSSSSS

Molecular target: il2ra, P01589
Sequence (P01589 whole entry): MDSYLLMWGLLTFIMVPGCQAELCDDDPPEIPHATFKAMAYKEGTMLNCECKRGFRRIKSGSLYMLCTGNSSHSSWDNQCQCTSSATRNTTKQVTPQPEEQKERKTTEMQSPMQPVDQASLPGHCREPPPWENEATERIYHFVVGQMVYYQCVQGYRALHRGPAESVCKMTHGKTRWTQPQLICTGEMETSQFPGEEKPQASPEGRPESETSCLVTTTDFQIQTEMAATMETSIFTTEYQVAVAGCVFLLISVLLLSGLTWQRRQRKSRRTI
Test: yeast display titration

Apparent Kd, inactive:
B1 no binding seen
B2 no binding seen
B3 no binding seen
B4 no binding seen
B5 no binding seen
B6 no binding seen
B7 > 802 nM
B8 no binding seen
B9 no binding seen
B10 no binding seen
B11 no binding seen
B12 > 1470 nM
B13 no binding seen
B14 no binding seen
B15 no binding seen
B16 no binding seen
B17 no binding seen
B18 no binding seen
B19 no binding seen
B20 no binding seen
B21 no binding seen
B22 no binding seen
B23 no binding seen
B24 no binding seen

— paper PMC10163288
